Screening results (PubChem BioAssay)
Compounds with a hit are over-represented: about 3.3% of the library has one in this group of screens.
Sm TGR inh: qHTS Assay for the Inhibitors of Schistosoma Mansoni Peroxiredoxins | Schistosoma mansoni thioredoxin glutathione reductase (TGR), Q962Y6 | purified TGR, DTNB reduction, TNB absorbance 405 nm | Potency, µM (top dose mostly 114 µM), most hits filed as inhibitors | hit rate 3% among 360,000; also: nearly all actives have a fitted effect of over 60% in size
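First, TGR (20 nM dispensed) and NADPH were mixed with compound. Second, a 15 min room-temperature incubation followed. Third, further NADPH and then DTNB were added to start the reaction. Finally, TNB absorbance was monitored kinetically.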
AmpC inh detg: qHTS Inhibitors of AmpC Beta-Lactamase (assay with detergent); P00811; AmpC hydrolysis of nitrocefin, absorbance 480 nm, 0.01% Triton; Potency, µM (doses to about 114 µM), most hits filed as inhibitors; hit rate 0.041% among 370,000; also: nearly all actives have a fitted effect of over 25% in size
Target sequence (P00811 whole entry, looked up): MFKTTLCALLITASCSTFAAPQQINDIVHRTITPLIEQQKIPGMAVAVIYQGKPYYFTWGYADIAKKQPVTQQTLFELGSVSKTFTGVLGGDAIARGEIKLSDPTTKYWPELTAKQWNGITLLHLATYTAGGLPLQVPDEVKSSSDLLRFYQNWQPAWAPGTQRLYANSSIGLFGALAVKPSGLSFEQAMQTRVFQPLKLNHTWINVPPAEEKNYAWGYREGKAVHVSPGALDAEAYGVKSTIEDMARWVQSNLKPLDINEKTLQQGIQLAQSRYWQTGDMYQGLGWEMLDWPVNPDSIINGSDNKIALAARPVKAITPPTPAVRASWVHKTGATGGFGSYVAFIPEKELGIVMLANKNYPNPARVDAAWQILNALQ
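20 mM phosphate pH 7.0 + 0.01% (detergent screen) or 0.0001% Triton X-100; 5.3 nM AmpC reagent; cpd preinc 15 min RT; nitrocefin (800 uM stock) to start; A480 q20 s × 4 min; Activity was normalised to no-enzyme and no-compound control wells.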
AmpC inh no detg: qHTS Inhibitors of AmpC Beta-Lactamase (assay without detergent); P00811; AmpC nitrocefin hydrolysis, absorbance 480 nm, 0.0001% Triton; Potency, µM (top dose mostly 57.1 µM), hits mostly inhibitors; hit rate 0.52% among 330,000; also: nearly all actives have a fitted effect of over 20% in size
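20 mM phosphate pH 7.0 + 0.01% (detergent screen) or 0.0001% Triton X-100; 5.3 nM AmpC reagent; cpd preinc 15 min RT; nitrocefin (800 uM stock) to start; A480 q20 s × 4 min; Activity was normalised to no-enzyme and no-compound control wells.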
Of the large screens only hits and unclear results are named; the others gave an inactive call. Calls follow the shape of the dose curve; as a rule, active = well fitted curve in the direction sought with a large enough effect; inconclusive = small, poorly fitted or top-dose-only effect, or another doubt; inactive = no such curve, though single readings can be large; an effect the other way counts as inactive or inconclusive.

Cn1ccc2cc(S(=O)(=O)N3CCN(C(=O)Nc4cccc(F)c4)CC3)ccc21	none (no result: AmpC inh no detg)
O=C(CCS(=O)(=O)c1cccc2nonc12)NCCc1ccccc1	Sm TGR inh inconclusive
COc1ccccc1N=Cc1nc(-c2ccccc2)oc1OC(C)=O	Sm TGR inh inconclusive
Cc1ccc(CNC(=O)C(=O)NCC(c2ccco2)S(=O)(=O)c2ccc(C)cc2)cc1 (configuration not stated)	none (no result: AmpC inh no detg)
NNC(=O)c1ccc(Cn2cccn2)o1	none
CCn1cc(C(=O)N[C@@H](CCSC)C(=O)NCCN2CCOCC2)c(=O)c2cc3c(cc21)OCO3	none
CC(C)c1cccc(OCCN2CCCC2)c1	none
CCOC(=O)c1sc(=S)n(C)c1NC(=O)c1ccccc1	none
Cc1ccc(N2C(=O)NC(=O)/C(=C\C=C\c3ccco3)C2=O)cc1C	Sm TGR inh 25µM
CCCS(=O)(=O)c1cn2cccc(N)c2c1S(=O)(=O)CCC	Sm TGR inh 22.4µM
CSc1ccccc1C(=O)NC(C)c1ccc(-n2ccnc2)cc1 (configuration not stated)	Sm TGR inh 5.6µM
CCN(CC)CCCN1C=C2C(=O)C(C)(OC(=O)CCc3ccccc3)C(=O)C=C2C=C1c1ccc(C#N)cc1 (configuration not stated)	Sm TGR inh 39.8µM
CNC(=O)c1cccc(NC(=O)CCCNC(=O)c2ccc(Cl)cc2)c1	none
N#Cc1ccc(Oc2ccc(NC(=O)C3CC=CCC3C(=O)O)cc2)cc1 (configuration not stated)	none
Cc1ccc(C(=O)NC(=C(Cl)Cl)S(=O)(=O)c2ccc(C)cc2)cc1	Sm TGR inh 18µM
O=C(COC(=O)c1cc(F)cc(F)c1)NCCCc1ccccc1	none
Cc1ccc(NC(=O)/C(C#N)=C/c2cc(C)n(-c3ccc(N4CCOCC4)c([N+](=O)[O-])c3)c2C)c(C)c1	none
O=C(NCc1ccc(Cl)cc1)C(=O)c1c[nH]c2ccccc12	AmpC inh detg inconclusive
CC1CCCCC1NC(=O)CCCN1C(=O)c2ccccc2C1=O (configuration not stated)	none (no result: Sm TGR inh, AmpC inh detg)
Cc1nc2ccccc2n1C1CCN(C(=O)Nc2ccccc2)CC1	none (no result: Sm TGR inh)
O=C(/C=C/c1ccco1)N(Cc1ccc(F)cc1)C1CCS(=O)(=O)C1 (configuration not stated)	Sm TGR inh 7.94µM
CCc1ccc(CCC(=O)Nc2nc(CC(C)=O)ns2)o1	Sm TGR inh 40µM
O=C(/C=C/c1ccco1)Nc1ccc(Oc2ccc(Cl)cc2)cc1	none
CCCN(CCC)C(=O)Cn1c(=O)n(CCCCCC(=O)NCc2ccccc2Cl)c(=O)c2sccc21	none (no result: AmpC inh no detg)
CC(=O)C1=C(O)C(=O)N(CCc2ccccc2)C1c1ccccc1[N+](=O)[O-] (configuration not stated)	none
CC(C)c1nc(Cl)c(C#N)c2c1CSC(C)(C)C2	none
COc1ccc(S(=O)(=O)Nc2ccc(O)c3ccccc23)cc1	Sm TGR inh 20µM, AmpC inh detg inconclusive, AmpC inh no detg inconclusive
O=S(=O)(c1cccc2cccnc12)N1CCCc2ccccc21	none
Cc1ccc(-c2nnc(SCC(=O)NCCC(C)C)nc2-c2ccc(C)cc2)cc1	none (no result: AmpC inh no detg)
CN(C[C@H](Cc1ccccc1)N(C[C@H](Cc1cccc2ccccc12)N(CCc1ccccc1)N=O)N=O)N=O	Sm TGR inh 35.5µM
N#C/C(=C\c1ccco1)Sc1nc2ccccc2s1	Sm TGR inh 39.8µM
O=C(CS(=O)(=O)c1ccccc1)c1ccc2c(c1)OCCO2	Sm TGR inh inconclusive
COc1ccc(C(=O)Nc2nnc(-c3ccco3)s2)cc1	none
O=C(C1CC1)N(Cc1ccco1)c1nc(-c2ccccc2)cs1	Sm TGR inh 32µM
CC(C)n1cc(-c2nc(C(=O)NN)cs2)c(=O)n(Cc2ccccc2)c1=O	none
N#Cc1c(Cl)nc(Cl)c2c1CCN(Cc1ccccc1)C2	Sm TGR inh 35.5µM, AmpC inh detg inconclusive
CCN(CC)CCN1C(=O)C(=O)/C(=C(/O)c2ccc(OC)cc2)C1c1ccco1 (configuration not stated)	Sm TGR inh 39.8µM
CC1(C)Cc2nc3sc4c(=O)n(CC(=O)NCc5ccccc5)cnc4c3cc2CO1	none
O=C1CCC/C(=N/NC(=O)c2cc(NS(=O)(=O)c3cccs3)cc(NS(=O)(=O)c3cccs3)c2)C1	Sm TGR inh inconclusive, AmpC inh no detg 11µM
N#CC1(c2ccccc2)CCN(C2CC(=O)N(c3cccc(F)c3)C2=O)CC1 (configuration not stated)	Sm TGR inh 45µM
S=C(NCc1ccco1)Nc1ccc(Cl)cn1	Sm TGR inh 3.16µM
CCCCN(Cc1ccco1)C(=O)c1cc2c(s1)-c1c(C)cccc1OC2	none (no result: AmpC inh no detg)
CCCCCC(=O)NC(NC(=S)N1CCOCC1)C(Cl)(Cl)Cl (configuration not stated)	none
O=C(Cc1ccc(Nc2nc(=S)[nH]c3ccccc23)cc1)NC1CCCCC1	none
CCCOc1ccc(N2C(=O)CC(N3CCCC(C(=O)N4CCCC4)C3)C2=O)cc1 (configuration not stated)	Sm TGR inh 35µM, AmpC inh detg inconclusive
Cc1cc(C)c(OCC(=O)N(Cc2ccc(N(C)C)cc2)CC2CCCO2)c(C)c1 (configuration not stated)	none (no result: AmpC inh no detg)
CCN(C(=O)CSc1ncccn1)c1cccc2ccccc12	none (no result: Sm TGR inh, AmpC inh detg)
